Akt phos inh = Akt phosphorylation inhibition; 360,000 tested, 0.32% active; Neuro2A IGF-stimulated pAkt S473 HTRF, 20 min; stronger effect = lower value; activity change, % for hits at 50 µM; in the data active = activity change below about -80%; inconclusive = mostly about -51% to -80%
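Neuro2A cells in DMEM with 0.5% FBS, overnight at 37 deg C, given compound at single 50 µM final, then IGF (6 nM final) for 20 min at 37 deg C. Lysed; phospho-Akt Ser473 by HTRF after 24 h, 665/615 ratio.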
aSyn yeast inh = rescues yeast growth from alpha-synuclein toxicity; Yeast expressing alpha-synuclein, growth rescue, BacTiter-Glo, 24 h; Potency, µM (top dose mostly 46.1 µM), most hits filed as activators; 370,000 tested, 0.14% active; AID 652106; also: nearly all actives have a fitted effect of over 65% in size
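Readout is rescue of growth in alpha-synuclein-expressing yeast, so inhibitors of toxicity appear as activators. Growth after 24 hr at 30 deg C in galactose medium is quantified by luminescence.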
FUS suppressor = rescues growth of FUS-expressing yeast; S. cerevisiae FUS-expressing, growth rescue, OD600, 24 h; AID 1347120; Potency, µM (doses to about 76.6 µM), usual class: activators; 390,000 tested, 0.24% active; also: nearly all actives have a fitted effect of over 55% in size
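S. cerevisiae expressing FUS from galactose induction served as the toxicity model. Growth after 24hr at 30C, read as absorbance at 600 nm, indicates suppression of toxicity; compounds dosed at several concentrations.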
TDP-43 yeast inh = rescues yeast growth from TDP-43 toxicity. TDP-43 expressing yeast growth rescue, BacTiter-Glo, 24 h. Potency, µM (series often up to 46.1 µM), hits mostly activators. 410,000 tested, 1.8% active. AID 652104; also: nearly all actives have a fitted effect of over 50% in size
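Cell-based yeast growth screen: TDP-43 expression induced in galactose, inoculum OD600=0.02 after raffinose pregrowth to mid-log. Read-out BacTiter-Glo luminescence at 24 hr, 30 deg C; inhibition of toxicity seen as signal increase.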
Abeta yeast res = A-beta toxicity reversal in yeast | yeast expressing A-beta42, growth rescue, OD600, 48 h; response scale: 0% DMSO, 100% iron-clioquinol control | 410,000 tested, 0.063% active | Potency, µM (series often up to 46.1 µM), hits mostly activators; also: nearly all actives have a fitted effect of over 55% in size
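Growth rescue measured by 600 nm absorbance after 48 h yeast culture at 30 C with compound. Values normalized between DMSO and an equimolar ferric chloride plus clioquinol control.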
A number is an active result; i = inactive; ? = inconclusive; nt = no result shown; ! = not active in a repeat; [ ] = dose if it differs, or a comment. The list is not random: actives were taken first. Their share in the collection is about 2.3%. Unless noted, calls follow the shape of the dose curve; as a rule, active = well fitted curve in the direction sought with a large enough effect; inconclusive = small, poorly fitted or top-dose-only effect, or another doubt; inactive = no such curve, though single readings can be large; an effect the other way counts as inactive or inconclusive.

SMILES	Akt phos inh	aSyn yeast inh	FUS suppressor	TDP-43 yeast inh	Abeta yeast res
CCOc1ccc(NC(=O)C(CC)n2nc(-c3ccc(C)c(C)c3)ccc2=O)cc1 (centres undefined)	nt	nt	i	i	i
O=S(=O)(NCc1ccco1)c1cnc(Cl)c(Br)c1	i	?	nt	14µM	i
CN(/N=C/c1cc(Br)cc(Br)c1O)c1cccc(C(F)(F)F)n1	i	8.9µM	i	?	i
CCOc1ccc(CNCc2c(C(=O)O)c(C)n(Cc3ccc(F)cc3Cl)c2C)cc1	nt	nt	i	i	i
COC(=O)[C@]12C[C@H](CC(=O)NCCCN3CCCC3=O)C(=O)N(CCc3ccc(OC)c(OC)c3)C1=C[C@H](C(C)C)O[C@@H]2C1CC1	nt	nt	i	nt	nt
CCOC(=O)Cn1nc(/C=C/c2ccc(C)cc2)ccc1=O	i	i	i	?	i[9.22 µM]
CCc1nc2nc(C)cc(Nc3cc(C)ccc3C)n2n1	nt	nt	i	20µM	i
O=C(c1ccc(N2CCN(C(=O)c3ccc(F)cc3F)CC2)cc1)c1cccc(F)c1	i	i	i	18µM	i
COc1ccc(N=C2SCC(=O)N2Cc2ccccc2)cc1	i	i	i	13µM	i
Cc1ccc(Cn2c(C)c(CNCCCc3ccccc3)c(C(=O)O)c2C)cc1	nt	nt	i	i	i
Cc1ccc2c(CC(=O)Nc3ccc(S(=O)(=O)N4CCCCC4C)cc3)coc2c1C (centres undefined)	nt	nt	?	i	i
COc1ccc(/C=C/c2nc3ccccc3n2Cc2ccccc2OC)cc1	i	i	i	?	i
CC(C)Sc1cc(N2CCCC2)nc(-c2ccccc2)n1	i	i	i	i	i
S=C(NCCc1ccccc1)Nc1ccccc1Cl	i	i	i	i	i
Cn1c(=O)c2c(ncn2CC(=O)Nc2nc3ccc(F)cc3s2)n(C)c1=O	-121.9%	i	i	i	i
CCCCCCCCN1C(=O)[C@@H](CC(=O)N2CCN(C(=O)C3CC3)CC2)C[C@@]2(C(=O)OC)C1=C[C@H](C(C)C)O[C@@H]2C1CC1	nt	nt	28µM	nt	nt
Cc1cc(C)nc(N/N=C2/CCSc3ccc(F)cc32)n1	i	i	i	i	i
Cc1cc2c(cc3c(SCc4ccccc4Cl)nnc(C)n32)o1	nt	nt	i	i	i
CN1CCc2c(sc3nc(SCC(=O)N4CCOCC4)nc(N)c23)C1	-104.0%	i	i	i	i
COc1ccc(C(=O)CSc2nc3cc(C(=O)NC4CCCC4)ccc3c(=O)n2CC2CCCO2)cc1 (centres undefined)	nt	nt	i	i	i
CCCCCCCCN1C(=O)[C@@H](CC(=O)NCCCN2CCCC2=O)C[C@@]2(C(=O)OC)C1=C[C@H](C(C)C)O[C@@H]2C1CC1	nt	nt	18µM	nt	nt
COc1ccc(C2CC(=O)N(CC(=O)Nc3ccc(C)c(Cl)c3)c3ccccc3S2)cc1OC (centres undefined)	nt	i	?	i	i
Cn1c(COc2cccc3ccccc23)nnc1SCC(=O)OC1CCCCC1	i	?	?	25.1µM	i
Cc1ccc(S(=O)(=O)N2CCN(C(=O)COC(=O)c3ccccc3Cl)CC2)c(C)c1	i	i	i	25µM	i
CCOc1ccc(S(=O)(=O)N2CCN(c3ccc(C)cc3C)CC2)c2ccccc12	nt	i	i	i	i
SMILES	Akt phos inh	aSyn yeast inh	FUS suppressor	TDP-43 yeast inh	Abeta yeast res
COc1ccc(Nc2nc(-c3sc(C)nc3C)cs2)c(OC)c1	i	i	i	15.8µM	i
COC(=O)N1C(=O)[C@](c2ccc(Cl)cc2)(C(C)C)N1C(=O)OC	i	i	i	35.5µM	i
C#CCOCCOCCOCCNc1nc(N2CCN(C(=O)CCCCCCCCCCNC(=O)[C@H](CCCCN)n3cc(C)nn3)CC2)nc(N2CCN(C(=O)CCCCCCCCCCNC(=O)[C@H](CCCN=C(N)N)n3cc(C[C@@H](C)CC)nn3)CC2)n1	i	i	?	?	i
Cc1ccccc1-c1ccc(CN2C(C)C(=O)N(Cc3cn(Cc4ccco4)nn3)CCS2(=O)=O)cc1 (centres undefined)	i	?	?	35µM	i
Cc1ccc(/C=C/C(=O)N2CCC(c3nc4ccccc4o3)CC2)cc1	nt	nt	i	i	i
Cc1ccc(C)c(-c2ccc(=O)n(Cc3cccc(Br)c3)n2)c1	i	i	i	i	i
COc1cc(C(O)c2nc(-c3ccc(C)c(C)c3)cs2)ccc1F (centres undefined)	nt	?	i	35.5µM	i
CC1CCc2sc3nc(NCc4ccco4)n4ncnc4c3c2C1 (centres undefined)	i	i	i	25.1µM	i
Cc1ccc(Cl)cc1N1CCN(C(=O)c2nn(C)c3c2CS(=O)(=O)c2ccccc2-3)CC1	nt	nt	?	i	i
Cc1ccc(C)c(Cn2c(SCC(=O)N(C)Cc3ccccc3)nc3ccccc32)c1	nt	nt	?	?	i
Cc1ccc(Nc2nnc(SCC(=O)Nc3ccccc3[N+](=O)[O-])s2)cc1	i	i	i	i	i
COCCn1c(CCC(=O)Nc2ccc(C)c(Cl)c2)nc2cccnc21	nt	nt	i	i	i
Nc1cc2c(cc1[N+](=O)[O-])-c1ccccc1C2=NO	i	i	nt	3.55µM	i
Cc1cccc(-n2c(=O)c3c(n4cnnc24)-c2ccccc2CC32CCCCC2)c1	i	i	i	i	i
CCc1ccccc1NC(=O)N1CCN(c2cc(-c3noc(C)n3)ccc2C)CC1	nt	i	i	i	i
CC(C)CC(C(=O)O)C(C)CC(=O)Nc1ccn(-c2ccccc2)n1 (centres undefined)	-108.5%	i	i	i	i
Cc1onc(-c2c(Cl)cccc2Cl)c1C(O)c1ccccc1 (centres undefined)	i	i	i	11µM	i
CCOC(=O)Cn1nc(/C=C/c2ccc(C(C)C)cc2)ccc1=O	i	i	?	20µM	i
Fc1ccc(CNc2ccn3nc(-c4ccccc4)cc3n2)cc1	i	i	?	18µM	?
Fc1ccc2cnc(-c3ccccc3)c(-c3cccc(C(F)(F)F)c3)c2c1	i	i	i	i	i
CCOC(=O)C1=C(COC(=O)c2ccc([N+](=O)[O-])s2)NC(=O)NC1C (centres undefined)	i	i	i	20µM	i
Cn1c(=O)c(S(=O)(=O)C(C)(C)C)c(O)c2ccccc21	i	i	nt	2.8µM	i
Cc1ccc(-c2cc3c(n2-c2ccc(F)cc2)CC(C)(C)CC3=O)cc1	nt	nt	i	i	i
COc1ccccc1OCCCn1cc(C#N)c2ccccc21	i	i	i	35µM	i
CCCSc1cc(N2CCCC2)nc(-c2ccccc2)n1	i	i	i	i	i
SMILES	Akt phos inh	aSyn yeast inh	FUS suppressor	TDP-43 yeast inh	Abeta yeast res
Cc1ccc(-c2nc3sc(CCNC(=O)c4ccco4)c(C)n3n2)cc1	nt	nt	i	20µM	i
CCc1ccc(-n2c(N3CCN(c4cccc(Cl)c4)CC3)nc3ccccc3c2=O)cc1	nt	nt	i	i	i
COc1cc(NC(=O)Cc2cccs2)cc(OC)c1	i	i	i	i	?
Cc1ccc(CCNS(=O)(=O)c2ccc(C)cc2)cc1	nt	nt	i	16µM	i
CCCCCCN1C[C@@H](n2cc(COC(=O)c3ccccc3)nn2)[C@H](O)C[C@@H]1c1ccccc1	i	25µM	i	i	i
COc1ccc(S(=O)(=O)Nc2ccc3c(c2)C(=O)N([C@H](C)CO)C[C@H](C)[C@@H](CN(C)S(=O)(=O)c2ccccc2)O3)cc1	i	i	?	i	i
C#CCOCCOCCOCCNc1nc(N2CCN(C(=O)CCCCCCCCCCNC(=O)[C@@H](CCSC)n3cc(CCO)nn3)CC2)nc(N2CCN(C(=O)CCCCCCCCCCNC(=O)[C@H](CCCN=C(N)N)n3cc(C[C@@H](C)CC)nn3)CC2)n1	i	i	10µM	i	i
